90 molecules from PubChem BioAssay AID651813 (National Center for Advancing Translational Sciences (NCATS), 2012) can be followed below.

In all, about 2,100 compounds went through this assay and about 1,100 (52%) were called active. Roughly 27% stayed inconclusive and do not appear here. The set was probably picked from earlier hits. The list shows a part of the results. Unmarked numbers belong to inactive results. Calls come from the whole dose curve; as a rule, active = well fitted inhibition curve with a large enough effect; inconclusive = small, poorly fitted or top-dose-only effect; inactive = no such curve, though single readings can be large or run the other way.
Potency is the fitted concentration of half-maximal effect.

In this test the target is DNA dC->dU-editing enzyme APOBEC-3G (Homo sapiens) (UniProt Q9HC16). The test is described as follows: qHTS for inhibitors of Vif-A3G interactions: Cherry picks counterscreen.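 For max response: max response given as percent of control signal.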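 Note: hits raise yellow fluorescence by blocking Vif-driven A3G-eYFP degradation; nearly all actives have a fitted effect of over 70% in size.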 The following applies: HeLa A3G-eYFP + Vif (tagged APOBEC3G with the HIV-1 protein that degrades it), eYFP fluorescence, 24 h. The text has this: The recent discovery and characterization of host restriction factors, which provide a potent defense to invading retroviruses, has provided new targets for antiviral drug development. APOBEC3G (A3G) and APOBEC3F (A3F) are potent cytidine deaminases that block HIV-1 replication; HIV-1 expresses the Vif protein, which counteracts A3G and A3F by binding to them and inducing their proteasomal degradation. The Vif-A3G and Vif-A3F interactions provide two potential targets for development of small molecules which can interfere with the ability of Vif to degrade A3G or A3F. […] To identify inhibitors that can interfere with Vif mediated degradation of A3G and A3F, we have developed Hela cell lines that stably express A3G or A3F tagged with eYFP at the C-terminal end (A3G-eYFP or A3F-eYFP, respectively) and Vif. In the absence of an inhibitor, Vif induces degradation of A3G-eYFP and A3F-eYFP, and the cells are not fluorescent. In the presence of an inhibitor, it is expected that Vif will be unable to degrade A3G-eYFP and/or A3F-eYFP, resulting in an increase in yellow fluorescence. In this counterscreen assay, Vif A3G was screened against the cherry picks ordered from the MLSMR. NIH Chemical Genomics Center [NCGC] NIH Molecular Libraries Probe Centers Network [MLPCN] MLPCN Grant: MH093245 Assay Submitter (PI): Vinay Pathak, National Cancer Institute
Sequence of DNA dC->dU-editing enzyme APOBEC-3G (Homo sapiens) (Q9HC16 whole entry, looked up): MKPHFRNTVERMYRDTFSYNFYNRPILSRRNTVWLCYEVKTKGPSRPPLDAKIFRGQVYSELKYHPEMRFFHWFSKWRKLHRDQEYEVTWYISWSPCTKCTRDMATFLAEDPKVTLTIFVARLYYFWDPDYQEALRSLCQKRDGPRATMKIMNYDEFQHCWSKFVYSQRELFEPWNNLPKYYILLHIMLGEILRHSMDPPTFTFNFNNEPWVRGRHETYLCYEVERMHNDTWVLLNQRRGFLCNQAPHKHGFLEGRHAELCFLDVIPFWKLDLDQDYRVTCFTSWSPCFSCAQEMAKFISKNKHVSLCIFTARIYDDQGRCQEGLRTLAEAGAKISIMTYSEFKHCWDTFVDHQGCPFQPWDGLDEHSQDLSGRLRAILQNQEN
A3G-Vif cells were harvested from T225 flask and resuspended in phenol free OPTI-MEM medium with 5% FBS. Then 5 uL of 140,000 cells/mL resuspended cells was dispensed into each well of low base Aurora COC 1,536-well plates (black walled, clear bottom) using a Multidrop Combi dispenser. After overnight culture at 37 deg C with 5% CO2, a total of 23 nL of compounds at 5 selected concentrations from the NPC or positive control (2 mM stock of MG132) in DMSO was transferred to each well of the assay plate using a pintool (Kalypsys, San Diego, CA), and the plates were further incubated at 37 deg C with 5% CO2 for 24 hours. After that, the plates were measured on Acumen Explorer (TTP Lab Tech). The fluorescence was detected by 488 nm/Ex and […].
In general terms: In qHTS, concentration-response curves come from the screen itself.
For `O=CNc1ccc2c3c(cccc13)-c1ccccc1-2`, the Potency is 11.2 µM (active).

As for `Nc1c(C(=O)N/N=C/c2cccnc2)oc2nc(-c3ccccc3)cc(-c3ccco3)c12`, the Potency is 8.2 µM (active).

In the case of `COc1ccccc1-c1cc(NC=O)c2ncc(-c3ccc(S(C)(=O)=O)cc3)n2c1`, the Potency is 17.7 µM (active).

Take `CSc1nc2ccccc2cc1/C=C(\C#N)c1ccccc1`: the Potency is 6.27 µM (active).

Regarding `Nc1nn(-c2ccccc2)c(N)c1N=Nc1ccccc1`, the Potency was 8.86 µM (active).

In the case of `CCOC(=O)C(C)Oc1cccc2c(=O)n(CC(=O)NCc3ccco3)ccc12` (stereo not given), the Potency was 1.4 µM (active).

For `Cc1[nH]c2ccccc2c1/C=N/NC(=O)c1cc(-c2ccncc2)nc2ccccc12`, the Potency is 9.94 µM (active).

Take `COc1ccc(OC)c(/C=C/c2nc3ccccc3[nH]c2=O)c1`: the Potency was 7.31 µM (active).

As for `CCSC1=N/C(=C\C=C2/Oc3ccccc3N2CC)C(=O)S1`, the Potency was 8.2 µM (active).

With `CCOC(=O)c1[nH]c(C)c(C(=O)Nc2ccccc2F)c1C`, the Potency was 3.53 µM (active).

For the molecule `COC(=O)COc1cccc2c(=O)n(CC(=O)NCc3ccccc3)ccc12`, the Potency was 6.27 µM (active).

For `N#Cc1c(-c2ccccc2F)cc(C2CC2)nc1SCC(=O)c1cccs1`, the Potency was 14 µM (active).

Regarding `O=c1c2ccccc2nc(/C=C/c2ccc([N+](=O)[O-])o2)n1CCCO`, the Potency was 10.3 µM (active).

`Cc1sc(NC(=O)c2sc3nc4c(C)cccc4cc3c2N)c(C#N)c1C`: the Potency is 17.7 µM (active).

With `O=C(N/N=C/c1cccc2ccccc12)c1cc2ccccc2o1`, the Potency is 9.94 µM (active).

On to `Cc1nnc(NC(=O)c2sc3nc(-c4cccs4)cc(C(F)(F)F)c3c2N)s1`, for which the Potency is 2.59 µM (active).

`CCOc1cc(Br)cc(/C=C2\SC(=Nc3ccccc3)NC2=O)c1O`: the max response is -7.55%.

Regarding `Nc1c(C(=O)c2ccc(Cl)cc2)sc2nc3c(cc12)CCC3`, the Potency was 16.4 µM (active).

Consider `CCC(C)n1c(NC(=O)c2ccccc2)c(C#N)c2nc3ccccc3nc21` (stereo not given), for which the Potency was 18.4 µM (active).

With `CCN1C(=O)/C(=C/C=C2\N(CC)c3cc(S(=O)(=O)N(C)C)ccc3N2c2ccccc2)SC1=S`, the Potency was 1.12 µM (active).

With `O=S(=O)(Nc1nc2ccccc2nc1OCC(F)(F)F)c1cccs1`, the max response was -0.0016%.

Regarding `C=C1C(=O)O[C@@H]2[C@H]1[C@@H](OC(=O)/C(C)=C/C)C/C(C)=C\C(=O)/C=C(\C)[C@@H]2O`, the Potency is 15.8 µM (active).

In the case of `CCN(CC)c1ccc2cc(-c3nc(-c4cc(OC)c(OC)c(OC)c4)no3)c(=O)oc2c1`, the Potency is 0.517 µM (active).

As to `NNC(=O)c1cc2sccc2s1`, the max response is 2.94%.

As to `COc1ccc(NC(=O)C2(C)Cc3c(-c4cccc(C(N)=O)c4)ccnc3O2)cn1` (stereo not given), the Potency was 7.9 µM (active).

On to `COC(=O)c1sc2cc([N+](=O)[O-])cc(SCC(C)C)c2c1N`, for which the Potency was 8.2 µM (active).

Turning to `COc1ccc(NC(=O)c2oc3ccc(S(=O)(=O)N4CCOCC4)cc3c2C)cc1`, the max response is 9.65%.

With `CCC[N+](C)(C)c1ccc(/C=C/c2ccncc2)cc1`, the Potency is 16.4 µM (active).

Regarding `CCN(CC)c1ccc(/C=c2/sc3nnc(-c4ccccc4C)n3c2=O)cc1`, the Potency is 23.1 µM (active).

With `CCn1ncc(/C=N\NC(=O)c2csc3ccccc23)c1C`, the Potency is 5.59 µM (active).

For `CC(=O)c1cccc(NC(=O)C2CCCN(S(=O)(=O)c3cccc4nonc34)C2)c1` (stereo not given), the max response is 11.2%.

As for `CCN(CC)c1ccc2cc(-c3nc(-c4ccccc4)no3)c(=O)oc2c1`, the Potency is 2.06 µM (active).

Consider `COc1ccc(S(=O)(=O)Nc2cccc3ccccc23)cc1`, for which the Potency is 5.17 µM (active).

With `Cc1cnc(NC(=O)CC(C)c2ccccc2)s1` (stereo not given), the Potency is 5.59 µM (active).

As to `CCOC(=O)c1[nH]c(C)c(C(=O)Nc2ccc(C)cc2C)c1C`, the Potency was 3.96 µM (active).

Regarding `Nc1c(C(=O)N/N=C/c2ccc(F)cc2)oc2nc(-c3ccccc3)cc(-c3ccco3)c12`, the Potency is 6.27 µM (active).

With `N#CC1=C(N)Oc2ccc3ccccc3c2C1c1cccnc1` (stereo not given), the Potency was 6.27 µM (active).

As to `CCOc1ccc(C(=O)C(CCC(CN(C)C)C(=O)c2ccc(OCC)cc2)CN(C)C)cc1` (stereo not given), the max response is -24.5%.

For `O=C(Nc1ccc(Cl)cn1)c1cccc(S(=O)(=O)N2CCCCCC2)c1`, the max response is 1.56%.

As to `Cc1ccc(C(=O)N/C(=C/c2ccc(-c3ccc([N+](=O)[O-])cc3)o2)C(=O)NCCCN(C)C)cc1`, the Potency is 15.8 µM (active).

Regarding `CN(C)c1ccc(/C=C/c2ccnc3ccccc23)cc1C=O`, the Potency is 5.17 µM (active).

With `Clc1ccccc1C1CC(c2ccccc2)=Nc2ccccc2N1` (stereo not given), the max response is -7.91%.

For `CCN(CC)c1ccc(/C=C(/C#N)c2nc3ccccc3[nH]2)c(OC(C)C)c1`, the max response was 42%.

As for `O=C(O)c1cccc(-c2ccc(/C=N/Nc3ccc([N+](=O)[O-])cc3)o2)c1`, the Potency was 14.6 µM (active).

With `Fc1ccc(CNc2nc3ccccc3n3nnnc23)cc1`, the Potency was 23.1 µM (active).

For the molecule `C=CCNc1nc(-c2ccccc2)c(C(=O)OCC)cc1C#N`, the Potency was 7.04 µM (active).

For the molecule `C/C(=N\Nc1nccnc1Cl)c1ccc(Cl)c(Cl)c1`, the max response is -0.872%.

With `NNC(=S)Nc1c(F)cc(F)cc1Br`, the max response is -0.636%.

For the molecule `NN=C1c2ccccc2C(=O)C1C(=O)C(c1ccccc1)c1ccccc1` (stereo not given), the Potency was 15.8 µM (active).

As for `COc1ccc(NC(=O)C2Cc3c(-c4cccc(NC(C)=O)c4)ccnc3O2)cn1` (stereo not given), the Potency is 14 µM (active).

Turning to `CCN(CC)c1ccc(NC(=O)c2cccc(F)c2)c(C)c1`, the Potency was 4.98 µM (active).

As for `CC(C)n1c(O)c(N=Nc2ccc(Cl)nn2)c2ccccc21`, the Potency was 18.4 µM (active).

Consider `O=c1[nH]c(-c2cccnc2)nc2sc(-c3ccccc3)cc12`, for which the Potency was 0.627 µM (active).

In the case of `CC[n+]1c(/C=C/Nc2ccccc2)oc2ccc(OC)cc21`, the Potency is 14.6 µM (active).

Consider `CCn1c(O)c(/C=N/NC(=O)c2ccncc2)c(=O)n(CC)c1=S`, for which the max response was -1.22%.

On to `CCCC(=O)NC(c1ccc(OC)cc1)c1ccc2cccnc2c1O` (stereo not given), for which the max response was -9.5%.

On to `CN(C)c1ccc(/C=C/C=C/c2ccnc3ccccc23)cc1`, for which the Potency is 4.61 µM (active).

As for `COc1ccc(-c2nc3c4ccccc4ccn3c2Cc2ccsc2)cc1OC`, the max response was -1.53%.

For the molecule `O=C(N/N=C/c1ccc2c(c1)OCO2)c1cccc2ccccc12`, the Potency was 9.94 µM (active).

For the molecule `COc1cc(/C=C(/C#N)c2nc3ccccc3[nH]2)ccc1OC(=O)c1ccco1`, the max response was 51.6%.

Consider `COc1ccc2cc(-c3nc(Cl)c4c5c(sc4n3)CC(C)CC5)c(=O)oc2c1` (stereo not given), for which the Potency is 20.6 µM (active).

With `COc1ccc(-c2nc3cnccn3c2NC2CCCCC2)cc1-c1cccc(Cl)c1`, the max response was -10.6%.

On to `CCNc1cc(N2CCN(C3CCCCC3)CC2)c2noc3c2c1C(=O)c1ccccc1-3`, for which the Potency was 7.31 µM (active).

Turning to `CN(C)c1ccc(/C=C/c2cnnc3ccccc23)cc1`, the Potency is 20.6 µM (active).

Turning to `COc1ccc2oc(-c3ccccc3[N+](=O)[O-])cc(=O)c2c1`, the Potency is 5.59 µM (active).

Take `Cc1ccc(C(=O)NC2c3ccccc3-c3ccccc32)cc1`: the Potency is 1.98 µM (active).

On to `CCOC(=O)/C(=C/C1=CC(=C/N(C)C)/C(=O)O1)C(C)=O`, for which the max response is 1.47%.

On to `Cc1ccnc(NC(=O)Nc2ccc3c(c2)N(C)C(=O)CS3)c1`, for which the Potency is 2.59 µM (active).

For the molecule `Cc1ccc(C)c2nc3sc(C(=O)N4CCOCC4)c(N)c3cc12`, the Potency is 17.7 µM (active).

As to `C=CCN1C=CC(=C/C=C(/C#N)C(=O)OCC)C=C1`, the Potency is 3.66 µM (active).

Take `COc1cc(-c2nc3ccc(C)cn3c2NCc2ccccc2)ccc1SC1CCCCC1`: the max response was 34.4%.

As to `Cc1ccc(CNC(=O)C2CC(c3cc(C(F)(F)F)cc(C(F)(F)F)c3)=NO2)o1` (stereo not given), the Potency was 8.86 µM (active).

On to `CCOc1ccc(NC(=O)/C(C#N)=C/c2ccc(N3CCCC3)c(C)c2)cc1`, for which the Potency was 2.06 µM (active).

Consider `COc1ccc(-c2nnc(SCC(=O)NCc3ccccc3)nc2-c2ccc(OC)c(OC)c2)cc1OC`, for which the Potency was 2.59 µM (active).

For `CN1C(=O)N(C)c2ccc(C=O)c3cccc1c23`, the max response was 1.02%.

In the case of `CN(C)c1ccc(/C=N/N(CCO)C2=NS(=O)(=O)c3ccccc32)cc1`, the max response is -24.9%.

Take `CN(C)c1ccc(/C=C/c2ccnc3ccc(I)cc23)cc1`: the Potency is 5.17 µM (active).

Turning to `CCCN1CCc2c(sc(NC(=O)c3ccc(S(=O)(=O)N(C)c4ccccc4)cc3)c2C(N)=O)C1`, the Potency is 14.6 µM (active).

In the case of `Cc1ccc2nsnc2c1NC(=O)c1ccc(-c2cc(Cl)ccc2Cl)o1`, the Potency was 14 µM (active).

On to `C=C(C(=O)c1ccccc1)C(C(=C)C(=O)c1ccccc1)c1ccc(OC)cc1`, for which the Potency was 9.94 µM (active).

Turning to `COc1cccc(OCc2nc3ncc(Br)cc3[nH]2)c1`, the Potency is 3.14 µM (active).

For `COc1ccc(/C=C/C=C2\NC(=S)NC2=O)cc1`, the max response is -11.7%.

`O=C(O)c1ccc(N/N=C/C(Br)=C/c2ccccc2)cc1`: the max response is 24.8%.

Regarding `Cc1ccc(NC(=S)N/N=C2\CCCCC2C)cc1` (stereo not given), the max response was -4.1%.

For the molecule `COC(=O)C1=C(C)NC2=C(C(=O)CC(c3cccs3)C2)C1c1ccsc1` (stereo not given), the Potency is 12.5 µM (active).

Regarding `O=C(N/N=C/c1ccc2c(c1)OCO2)c1cc(-c2ccco2)nc2ccccc12`, the Potency was 9.94 µM (active).

`CCOC(=O)CN1C(=O)S/C(=C/c2ccc(N3CCCCC3)o2)C1=O`: the max response was 55%.

`O=[N+]([O-])c1ccc(N/N=C/C=C/c2ccco2)cc1`: the Potency is 18.4 µM (active).

On to `O=C(NC1C/C(=N/O)c2cc3c(cc21)OCO3)C(F)(F)F` (stereo not given), for which the max response is -1.11%.

In the case of `O=[N+]([O-])c1cc(O)c2ncccc2c1`, the max response was -9.81%.
